The text below walks through data of PubChem BioAssay AID743279 (National Center for Advancing Translational Sciences (NCATS), 2014).

The structures appear in SMILES notation. Screen size: about 360,000 compounds; about 17,000 (4.7%) were called active. Inconclusive results (about 5%) are left out. The sample holds actives, similar compounds and a random draw of the others, so the mix is not that of the screen. Unmarked numbers belong to inactive results. No stated cut-off is given here; in the data, active means activity change below about -50%; inconclusive means mostly about -30% to -49%; inactive means weaker than that.
On the % scale 0 is the no-effect control and ±100 the full control effect.

The nature of this experiment: qHTS for Inhibitors of Inflammasome Signaling: IL-1-beta AlphaLISA Primary Screen. The settings on record: THP-1 LPS/ATP IL-1B secretion, 16 h; at 57.5 µM, hits give low values. An outline of the steps: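 Secreted IL-1B measured by AlphaLISA bead assay after 16 h compound exposure of THP-1 cells; compounds (final up to 57.5 uM) added 1 h before LPS (250 ng/mL) and ATP (1.25 mM) stimulation; lower signal means less secretion.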
On the technique in general: qHTS replaces the single test concentration by a dilution series.
Consider `COC(=O)Cn1nc(-c2ccccc2)c2cc(Cl)ccc21`, for which the activity change was -6.25%.
For the compound `CCCc1[nH]nc2c1C(c1ccc(OC)c(Cn3nc(C)c(Br)c3C)c1)C(C#N)=C(N)O2` (stereo unspecified), the activity change was -67% (active).
Turning to `CCOC(=O)Nc1ccc(S(=O)(=O)N(C)C(C)C)cc1`, the activity change was 24%.
As for `COc1ccc(OC)c(C(=O)c2coc3ccc(OC)cc23)c1`, the activity change was 5.54%.
Regarding `CC(C)(O)C1=C[N+](=O)CC=C1`, the activity change was 16.1%.
As for `CCN(CC)C(=O)C1=C(C)N(Cc2ccc(F)cc2)C(=O)C(CC(=O)NC2CCCC2)C1` (stereo unspecified), the figure is 3.15%; as for `O=S1(=O)CCN(C2CCCCCCCCCCC2)CC1`, 26.7%.
For `O=C(NN=Cc1ccc(N2CCOCC2)cc1)c1cc2ccccc2cc1O`, the activity change is -24%.
Regarding `Cc1ccc(-c2nn(-c3cccc(F)c3)cc2CNCCc2ccncc2)o1`, the activity change is -77.5% (active).
As for `CCCOc1ccc(C(=O)C(CCC(CNCC)C(=O)c2ccc(OCCC)cc2)CNCC)cc1` (stereo unspecified), the activity change was -94% (active).
As for `C=CCn1c2c(c3ccccc31)CCC2`, the figure is 0%; as for `COc1ccc(CCNc2cc(C)nc3c(-c4ccc(Cl)cc4)c(C)nn23)cc1OC`, 15.4%; as for `CC(C)NC(=O)/C(C#N)=C\c1ccc(N(C)C)c(Br)c1`, -7.21%.
In the case of `CN(C)CCNC(=O)Nc1cccc(Cl)c1Cl`, the activity change is 2.19%.
`Cc1cc2nc(-c3ccco3)c(Cc3cccc(F)c3)n2c(C)c1Br`: the activity change is 5.29%.
As for `CN(C(=O)c1cccc(NC(=O)Cc2ccc(NC(=O)C3CCN(C(=O)C4CCCCC4)CC3)cc2)c1)C1CCC1`, the activity change was -1.34%.
As for `CSCCC(NC(=O)c1ccco1)C(=O)NCCc1ccc(F)cc1` (stereo unspecified), the activity change was -9.3%.
Consider `Cc1nc2nc(C)c(CCC(=O)N3CCN(c4ccccc4)CC3)c(C)n2n1`, for which the activity change was -17.6%.
Take `Cc1ccc(N2NC(=O)/C(=C/C=C/c3ccco3)C2=O)cc1C`: the activity change is -62.6% (active).
On to `Cc1ccc(-n2ncc3c(=O)n(-c4ccc(C)c(C)c4)c(-c4ccco4)nc32)cc1`, for which the activity change was -18.4%.
As for `CC(C)(C)N1C(=O)[C@H]2[C@@H](c3ccc(Br)cc3)N3C(=O)N(c4cccc(Cl)c4)C(=O)[C@@]3(C)[C@H]2C1=O`, the activity change was -24.5%.
Next, `Cc1cc(C)n(-c2ccc(C(=O)O)cc2[N+](=O)[O-])n1`: 40.6%; `COC(=O)C[C@@H]1C=C[C@@H](NC(=O)c2cccnc2)[C@@H](CO)O1`: 2.57%; `Cc1ccc(NC2=C(Cl)C(=O)OC2OC(=O)c2ccccc2C)cc1` (stereo unspecified): -89.8% (active).
Regarding `COC(=O)c1ccc(CNC(=O)Cn2cc(C)c(=O)[nH]c2=O)cc1`, the activity change is 15.5%.
With `COCC(=O)Nc1c(C(=O)N2CCCC2)oc2ccccc12`, the activity change was -21%.
In the case of `CCOC(=O)[C@]12CCCC=C1N(CCC1=CCCCC1)C(=O)[C@H](CC(=O)N1CCOCC1)C2`, the activity change was 12.3%.
Next, `COCCCN(C(=S)Nc1c(C)cc(C)cc1C)C(C)c1ccncc1` (stereo unspecified): 0%.
For the compound `OC(c1ccc(F)cc1)c1ncc(-c2cccc(C(F)(F)F)c2)[nH]1` (stereo unspecified), the activity change was -20.2%.
In the case of `Cc1ccc(S(=O)(=O)N2CCC(=O)N([C@H](COCc3ccccc3)Cc3ccccc3)CC2)cc1`, the activity change was 13.2%.
`O=C(CCCN1C(=O)/C(=C\c2ccccc2)SC1=S)Nc1ccccc1O`: the activity change was -71.6% (active).
Turning to `COc1ccc(S(=O)(=O)NC(C)C)cc1C(=O)NC1CCCCC1`, the activity change is 2.99%.
As for `O=C(Nc1ccc(S(=O)(=O)Nc2nccs2)cc1)c1cccc(S(=O)(=O)N2CCOCC2)c1`, the figure is 0%.
Take `O=C(c1cc(COc2ccc(F)cc2F)on1)N1CCOCC1`: the activity change was 4.05%.
As to `COc1ccc(-c2oc3ncn(Cc4ccco4)c(=N)c3c2-c2ccc(OC)cc2)cc1`, the activity change was -65.2% (active).
Regarding `CCC1C/C(=C/c2cccs2)C(=O)/C(=C/c2cccs2)C1` (stereo unspecified), the activity change is -5.91%.
For the compound `Nc1ncnc2c1ncn2[C@@H]1O[C@H](C(=O)NCC(F)(F)F)[C@@H](O)[C@H]1O`, the activity change is -18.1%.
`C[C@@H]1CN([C@@H](C)CO)C(=O)CCCn2nncc2CO[C@H]1CN(C)C(=O)Nc1ccc(C(F)(F)F)cc1`: the activity change was -7.03%.
As for `COc1ccc(N2C(=O)C3C(C2=O)C(C(=O)c2ccccc2)N2CCCC32)cc1` (stereo unspecified), the figure is -82.1% (active).
On to `Cc1c(C(=O)NCC(c2ccco2)N2CCCC2)oc2ccc(Cl)cc12` (stereo unspecified), for which the activity change was -25.2%.
As to `Cc1ccc(C(=O)N2CCC(n3nccc3NC(=O)Nc3cccc(F)c3)CC2)cn1`, the activity change is 8.12%.
Take `O=C(CN1CCCCC1)N1c2ccccc2Sc2ccc(C(F)(F)F)cc21`: the activity change is -13.4%.
On to `Cn1c(CNC(=O)c2ccco2)nnc1SCC(=O)N1CCN(c2ccccc2)CC1`, for which the activity change was 52%.
As for `CN(CC(=O)NC1CCCCC1)S(=O)(=O)c1ccc(Br)s1`, the activity change is 2.52%.
Next, `Nc1c(Cl)cc(-c2csc(N3CCCC3c3nc4cc(Cl)c(Cl)cc4n3CCOCCO)n2)cc1Cl` (stereo unspecified): -4.36%; `CCNC(=O)C1(C)CCCN1C(=O)c1ccc(N(C)C)cc1` (stereo unspecified): 15.5%; `COc1ccc(-c2csc3ncnc(N4CCN(S(=O)(=O)c5cccc(F)c5)CC4)c23)cc1`: -1.57%.
Take `CCC(C)CN1C(=O)CN(S(C)(=O)=O)CC1(C)C(=O)Nc1ccc2c(c1)OCCO2` (stereo unspecified): the activity change is -19.9%.
Next, `O=C(NNc1cc(Cl)ccc1Cl)c1cccnc1Cl`: -6.39%.
As for `COc1ccc2cc1Oc1ccc(cc1)C[C@H]1c3cc(c(OC)cc3CCN1C)Oc1c(O)c(OC)cc3c1[C@H](C2)N(C)CC3`, the figure is -107% (active).
Take `C[C@@H]1CN([C@H](C)CO)C(=O)CCCn2cc(nn2)CO[C@H]1CN(C)S(C)(=O)=O`: the activity change was -20.6%.
For `CC(C)OCCCNc1ncnc2c1[nH]c1ccc(F)cc12`, the activity change is -71% (active).
With `CCOC(=O)c1cnn(Cc2ccccc2Cl)c1N`, the activity change is 0.436%.
As for `COc1ccc2oc(=O)c(C(=O)N3CCCc4ccccc43)cc2c1`, the activity change was -74% (active).
Turning to `C=CCc1ccc(OCC(O)CN2CCN(Cc3ccccc3)CC2)c(OC)c1` (stereo unspecified), the activity change is -7.39%.
For the compound `CC(C)NC(=O)C1(C)CCCCN1Cc1cccc(C(F)(F)F)c1` (stereo unspecified), the activity change is 12.4%.
